This is a sample that favours compounds with a hit; in the whole collection about 4% have one here.
UGM FP inh: M. tuberculosis UGM enzyme inhibitors, primary screen, biochemical, fluorescence polarization, single point. UDP-galactopyranose mutase (Mycobacterium tuberculosis (strain ATCC 25618 / H37Rv)), …. purified UGM, fluorescence polarization probe displacement. inhibition, % at 10 µM. 320,000 compounds, 0.06% hits; in the data active = inhibition above about 10%, passing the limit was not always enough; inconclusive = no clear call, values can overlap the other calls
RecA splice inh: Mtb RecA intein splicing inhibitors, primary screen, biochemical, fluorescence, HTS. Protein RecA (Mycobacterium tuberculosis (strain ATCC 25618 / H37Rv)), P9WHJ3. cell-free RecA intein splicing. inhibition, % (no concentration beside the values). 290,000 compounds, 0.75% hits. AID 2221, 2009; in the data active = inhibition above about 30%; inconclusive = no clear call, values can overlap the other calls;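 also: 0% = vehicle wells and 100% = reference inhibitor control wells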
Target sequence (P9WHJ3 whole entry, looked up, canonical isoform): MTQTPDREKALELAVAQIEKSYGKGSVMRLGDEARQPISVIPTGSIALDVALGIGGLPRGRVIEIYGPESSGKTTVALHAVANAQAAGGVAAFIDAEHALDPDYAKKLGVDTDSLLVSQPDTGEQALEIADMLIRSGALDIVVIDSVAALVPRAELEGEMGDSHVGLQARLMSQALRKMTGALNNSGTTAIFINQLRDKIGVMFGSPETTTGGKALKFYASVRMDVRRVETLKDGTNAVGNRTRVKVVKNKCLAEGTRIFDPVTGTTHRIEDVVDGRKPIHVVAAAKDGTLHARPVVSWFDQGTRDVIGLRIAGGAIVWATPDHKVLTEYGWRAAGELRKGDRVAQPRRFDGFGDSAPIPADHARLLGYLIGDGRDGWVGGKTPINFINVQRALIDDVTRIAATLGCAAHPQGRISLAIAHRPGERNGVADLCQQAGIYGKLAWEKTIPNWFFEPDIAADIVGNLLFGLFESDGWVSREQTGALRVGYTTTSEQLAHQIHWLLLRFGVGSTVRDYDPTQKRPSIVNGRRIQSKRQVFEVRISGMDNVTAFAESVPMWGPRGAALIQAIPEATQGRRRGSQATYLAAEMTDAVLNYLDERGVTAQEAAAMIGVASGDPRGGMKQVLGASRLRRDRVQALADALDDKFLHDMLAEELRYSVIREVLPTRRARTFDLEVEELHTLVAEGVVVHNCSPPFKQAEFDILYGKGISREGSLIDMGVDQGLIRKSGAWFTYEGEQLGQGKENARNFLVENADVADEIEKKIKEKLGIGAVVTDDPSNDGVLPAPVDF
Mtb bLac sens: beta-lactam sensitization of Mtb H37Rv, H37Rv; M. tuberculosis H37Rv growth with meropenem, percent inhibition; inhibition, % at 25 µM; 330,000 compounds, 0.27% hits; call rule not given here;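 also: growth measured after seven days incubation then overnight dye step; 0% = bacteria only wells and 100% = bacteria with antibiotic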
Rv3671c protease: Rv3671c serine protease inhibitors, primary screen, biochemical, fluorescence polarization, M. tuberculosis H37Rv; P9WHR9; inhibition, % at 5.96 µM; 320,000 compounds, 0.048% hits; AID 2606, 2010; in the data active = inhibition above about 38%;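 also: extracellular domain of Rv3671c used as enzyme; 0% = enzyme with DMSO and 100% = no enzyme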
Mtb FBA inh: Mtb FBA enzyme inhibitors, primary screen, biochemical, fluorescence, strain H37Rv | purified M. tuberculosis FBA, fluorescence read-out | inhibition, % at 1 µM | 360,000 compounds, 2.3% hits;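 also: 0% = vehicle and 100% = reference inhibitor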
GDH-TPI counter-1: GDH-TPI coupling enzyme inhibitors, primary screen, artefact control for M. tuberculosis FBA inhibitor project, biochemical, absorbance, full deck; GDH-TPI coupled enzyme counterscreen, NADH absorbance; inhibition, % at 4.8 µM; 360,000 compounds, 1.2% hits; in the data active = inhibition above about 30%;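 also: 0% = DMSO wells and 100% = wells lacking the enzyme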
Mtb FBA inh conf: M. tuberculosis aldolase blockers, biochemical, fluorescence, strain H37Rv, confirmation; shares compounds with Mtb FBA inh; purified M. tuberculosis FBA, fluorescence read-out; inhibition, % at 1 µM; 5,600 compounds, 78% hits;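 also: 0% = vehicle wells and 100% = reference inhibitor wells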
GDH-TPI counter-2: GDH-TPI coupling enzyme inhibitors, artefact control for M. tuberculosis FBA inhibitor project, biochemical, fluorescence, high throughput; shares compounds with Mtb FBA inh; GDH-TPI coupled enzyme counterscreen; inhibition, % at 1 µM; 5,600 compounds, 81% hits; AID 652141, 2013; in the data active = inhibition above about 10%
GDH-TPI DR: GDH-TPI coupling enzyme inhibitors, dose response, artefact control for M. tuberculosis FBA inhibitor project, biochemical, fluorescence, IC50 | shares compounds with Mtb FBA inh | GDH-TPI coupled enzyme assay, artifact counterscreen | IC50, µM | 170 compounds, 79% hits; call rule not given here
The depositor's hits bear a star; u = inconclusive; x = no result given; + = active, no number. Rule as the data show it, unless noted: active = inhibition above about 27%; inactive = the rest.

SMILES	UGM FP inh	RecA splice inh	Mtb bLac sens	Rv3671c protease	Mtb FBA inh	GDH-TPI counter-1	Mtb FBA inh conf	GDH-TPI counter-2	others
CC1CCN(c2nc3c(cc2C#N)COC(C)(C)C3)CC1	-0.4	-3.0	-10.7	-1.2	39.6*	3.5	90.8*	63.2*
COc1ccccc1NS(=O)(=O)c1ccc(NN=C2CCCC2)c([N+](=O)[O-])c1	1.0	0.0	-0.3	0.2	-3.6	5.7	x	x
Cc1ccc(-c2cc(-c3ccc(C)cc3)[n+](-c3ccc(C(=O)[O-])cc3)c(-c3ccc(C)cc3)c2)cc1	-1.9	40.5*	100.0	-2.9	37.5*	45.8*	13.9	7.1	GDH-TPI DR=3.85*
COc1ccc(CNc2oc(-c3ccccc3)nc2C#N)cc1	6.0	7.2	u	-4.2	91.9*	17.8	94.9*	73.3*
Cc1cc(SCC(=O)OC/C(O)=C(\C#N)c2nc3ccccc3[nH]2)c(C)cc1Br	0.8	-1.2	97.5	-19.5	1.6	16.1	x	x
Cc1ccc(NS(=O)(=O)c2ccccc2[N+](=O)[O-])cc1S(=O)(=O)N1CCCCC1	-0.7	x	7.2	-2.0	-2.5	5.3	x	x
COc1ccccc1-c1oc2ccccc2c1C#CCCO	1.4	x	37.5	-7.4	65.2*	20.2	6.5	4.5
CCOC(=O)NN1C(=O)c2ccccc2NC1c1cccnc1 (configuration not stated)	-0.6	-1.3	-0.7	1.1	21.1	-2.8	x	x
Cc1ccc(Nc2cc(C)nc3ccccc23)c(C)c1	1.1	0.2	-7.1	1.6	0.0	9.6	x	x
Cc1nc2c(cc1N)nc(C)n2Cc1ccccc1	3.4	0.6	-6.8	-1.5	98.6*	0.5	19.8	3.3	GDH-TPI DR=1.18*
Cc1cccc(C)c1NC(=S)Nc1ccccc1C(=O)NCc1ccco1	-2.9	-2.3	-4.3	-7.2	38.5*	5.2	25.0	6.8	GDH-TPI DR=>10
O=C(COc1ccc2c(c1)oc(=O)c1ccccc12)NCCCN1CCOCC1	-3.4	1.5	-4.2	-3.1	98.2*	5.1	92.7*	77.7*
Cc1ccccc1N(CC(=O)NCC1CCCO1)C(=O)C1(C)CC(=O)N=C2C=CC=CN21 (configuration not stated)	0.6	0.8	-4.9	-1.1	85.9*	-1.3	106.1*	79.4*
CC(C)NC(=O)c1ccc2c(=O)n(CC3CCCO3)c(=S)[nH]c2c1 (configuration not stated)	-0.1	-0.1	8.4	-4.8	0.3	6.2	x	x
Clc1cc(Br)ccc1OCCOCCN1CCCC1	-1.3	0.8	-25.7	4.8	1.0	19.6	x	x
COc1ccc(-c2nc3ccc(C)cn3c2Cc2cccc(Cl)c2)cc1OC	x	x	x	x	33.1*	x	106.6*	76.0*
CCN(C(=O)c1c(C)cc(=O)oc1C)c1ccc2c(c1)OCO2	-0.6	3.4	3.1	6.1	0.2	9.3	x	x
CCCCc1nc2ccccc2c(NC(=O)CN2CCCC2)c1CCC	0.6	-0.2	6.9	3.0	1.4	10.8	x	x
CC(=O)c1sc(NC(=O)CCS(=O)(=O)c2ccc(C)cc2)nc1C	2.9	-0.9	74.7	-6.1	0.9	-7.8	x	x
Cc1noc(C)c1NC(=O)Nc1cccc2c1O[C@@H](CN(C)C)[C@@H](C)CN([C@H](C)CO)C2=O	-4.6	x	0.2	0.9	0.2	-9.4	x	x
C/C(CC(=O)Nc1ccccn1)=N\NC(=O)C(=O)Nc1ccccc1C	-1.0	29.4	-3.6	-3.2	6.5	13.1	x	x
COCCn1c(SCC(=O)N2CCCC2=O)nc2sc(C)c(C)c2c1=O	-4.5	0.4	-2.8	0.0	-1.2	-2.8	x	x
CCOC(=O)c1c(NC(=O)COC(=O)c2nccnc2N)sc2c1CCC2	0.3	x	20.5	-4.1	45.1*	13.1	123.6*	93.0*
Cc1cc(C)c2sc(NC(=O)CN3C(=O)CCC3=O)nc2c1	-0.4	0.3	1.0	1.6	-4.9	-7.5	x	x
COc1ccc(O)c(/C=N/NC(=S)Nc2cccc(S(=O)(=O)N(C)C)c2)c1	-1.5	-86.0	-7.8	23.7	4.3	6.0	x	x
SMILES	UGM FP inh	RecA splice inh	Mtb bLac sens	Rv3671c protease	Mtb FBA inh	GDH-TPI counter-1	Mtb FBA inh conf	GDH-TPI counter-2	others
C=CCN(C(=O)CSc1nc2[nH]ncc2c(=O)n1-c1ccccc1OC)c1ccccc1	x	x	2.1	7.4	0.5	-1.4	x	x
CCOCCCNC(=O)C(c1ccc(C)cc1)N(Cc1cccs1)C(=O)c1ccccn1 (configuration not stated)	-2.5	x	-4.7	-7.6	7.2	1.9	x	x
COc1cccc(-c2ccc(C#N)c(OC(=O)c3ccc(Cl)cc3)n2)c1	0.4	-2.8	2.8	-1.6	95.1*	21.3	135.3*	106.1*
O=C(CSc1nnc(CNC(=O)c2ccccc2F)o1)NCC1CCCO1 (configuration not stated)	4.0	0.6	0.6	1.3	-1.8	6.8	x	x
COc1ccc(CSc2ccc(-c3nc4ccccn4c3NCc3ccccc3)cc2OC)cc1	1.4	-4.1	-5.2	1.8	34.3*	11.1	30.5*	27.8*
Cc1cc(C)n2c(nc3ccccc32)c1C(=O)NCc1ccccc1	4.6	-2.4	-4.4	-3.9	48.2*	7.3	22.7	15.2*
CCC1(C)Cc2c(sc(NC(=O)CCC(=O)O)c2C#N)CO1 (configuration not stated)	-1.2	-0.1	-0.2	-2.0	-4.9	6.8	x	x
CC(Oc1ccc2c3c(c(=O)oc2c1)CCCC3)C(=O)NCc1cccnc1 (configuration not stated)	-0.8	-2.2	1.3	-11.4	71.1*	11.3	+	155.5*

Compound activity: PubChem BioAssay, several laboratories
